{
  "source": "PubChem BioAssay (Tox21)",
  "note": "The source made the active and inactive calls. Calls come from the whole dose curve; as a rule, active = well fitted activation curve with a large enough effect in the repeat runs; inconclusive = weak or mixed curves; inactive = flat fitted curve, though single readings scatter.",
  "data": [
    {"test": "A CellTox Green Cytotoxicity Assay to monitor cytotoxicity in HepG2 cells - 0 hour (AID 1224882); note: nearly all actives have a fitted effect of over 35% in size", "details": "CellTox Green fluorescence; series mostly up to 76.8 µM", "from_the_text": "National Center for Advancing Translational Sciences [NCATS]\nNIH Chemical Genomics Center [NCGC]\nU.S. Environmental Protection Agency [EPA]\nNational Institutes of Environmental Health Sciences [NIEHS]\nNational Toxicology Program [NTP]\nCell-based models are critical for drug discovery. Determining the natural cytotoxic effects resulting from test compounds is an essential research activity. A CellTox Green Cytotoxicity Assay to monitor cytotoxicity in real time of continues cell culture during 40 hours of the compound treatment was used to screen Tox21 10K library compounds in HepG2 cells. CellTox Green Cytotoxicity Assay is a nonlytic, homogeneous, biofluorescent method to measure cytotoxicity in cell culture after experimental manipulation. The assay system uses a proprietary asymmetric cyanine dye that is excluded from viable cells but preferentially stains the dead cell's DNA. […] Viable cells produce no appreciable increases in fluorescence. Therefore, the fluorescence signal produced by the binding interaction with dead cell DNA is proportional to cytotoxicity.\nThe mixture of HepG2 cell suspension and reagents were dispensed at 600cells/6 ul/well in 1536-well tissue culture treated black solid bottom plates using a Multidrop dispenser. After the assay plates were incubated at a 37 C/5% CO2 incubator for 5 hours, 23 nL of compounds dissolved in DMSO, positive and negative controls was transferred to the assay plate by a pintool work station. The plates were incubated at 37 C for 40 hours. The fluorescence intensity were measured at 0h, 8h, 16h, 24h, 32h and 40h time points using ViewLux plate reader during compound treatment.", "values": [
      {"smiles": "O=C(O)C(Cl)Br", "note": "(stereo not given)", "outcome": "inactive"},
      {"smiles": "ClCCCCl", "outcome": "inactive"},
      {"smiles": "CC[C@H](N)c1ccccc1", "outcome": "inactive"},
      {"smiles": "CCCC[N+](=O)[O-]", "outcome": "inactive"},
      {"smiles": "O=C1CC(=O)NC(=O)N1", "outcome": "inactive"},
      {"smiles": "CCOP(=O)(CN(CCO)CCO)OCC", "outcome": "inactive"},
      {"smiles": "CCCC(C)C1(CC)C(=O)N=C(S)NC1=O", "note": "(stereo not given)", "outcome": "inactive"},
      {"smiles": "ClCC1CO1", "note": "(stereo not given)", "outcome": "inactive"},
      {"smiles": "NNC(N)=O", "outcome": "inactive"},
      {"smiles": "COc1cccc(C=O)c1", "outcome": "inactive"},
      {"smiles": "C=C1C[C@@H]2[C@H](CC[C@]3(C)C(=O)CC[C@@H]23)[C@@]2(C)C=CC(=O)C=C12", "outcome": "inactive"},
      {"smiles": "BrCCc1ccccc1", "outcome": "inactive"},
      {"smiles": "C(COCC1CO1)OCC1CO1", "note": "(stereo not given)", "outcome": "inactive"},
      {"smiles": "CC(C)(C)C(=O)Cl", "outcome": "inactive"},
      {"smiles": "ClCCCCCCCl", "outcome": "inactive"},
      {"smiles": "N=C(N)[Se]", "outcome": "inactive"},
      {"smiles": "C=CC=O", "outcome": "inactive"},
      {"smiles": "CCCOc1nn(C(=O)NS(=O)(=O)c2ccccc2C(=O)OC)c(=O)n1C", "outcome": "inactive"},
      {"smiles": "CN(C)C1CCCCC1", "outcome": "inactive"},
      {"smiles": "COc1ccc(CN2CCNCC2)c(OC)c1OC", "outcome": "inactive"},
      {"smiles": "CON(C)C(=O)Nc1ccc(Br)c(Cl)c1", "outcome": "inactive"},
      {"smiles": "CCCN1CCC[C@@H]2Cc3[nH]ncc3C[C@H]21", "outcome": "inactive"},
      {"smiles": "O=C(O)C(F)(F)C(F)(F)C(F)(F)C(F)(F)C(F)(F)C(F)(F)F", "outcome": "inactive"},
      {"smiles": "BrCC1CO1", "note": "(stereo not given)", "outcome": "inactive"},
      {"smiles": "Clc1nc(Cl)nc(Nc2ccccc2Cl)n1", "outcome": "inactive"},
      {"smiles": "CC(C)(C)c1cc(O)ccc1O", "outcome": "inactive"},
      {"smiles": "COC1=CC(=O)O[C@@H](/C=C/c2ccccc2)C1", "outcome": "inactive"},
      {"smiles": "ClC1=C(Cl)C2(Cl)C(CBr)CC1(Cl)C2(Cl)Cl", "note": "(stereo not given)", "outcome": "inactive"},
      {"smiles": "COc1ccc2c(C(=O)c3ccc(Cl)cc3)c(C)n(CC(=O)O)c2c1", "outcome": "inactive"},
      {"smiles": "COC(=O)c1ccccc1CS(=O)(=O)NC(=O)Nc1nc(OC)cc(OC)n1", "outcome": "inactive"},
      {"smiles": "NC1(c2ccccc2)CCCCC1", "outcome": "inactive"},
      {"smiles": "CN=CNc1ccc(C)cc1C", "outcome": "inactive"},
      {"smiles": "c1cncc([C@@H]2CCCCN2)c1", "outcome": "inactive"},
      {"smiles": "CCOP(=S)(OCC)Oc1ccc(Cl)cc1Cl", "outcome": "inactive"},
      {"smiles": "CC(C)(C)NC[C@H](O)c1ccc(O)cc1Cl", "outcome": "inactive"},
      {"smiles": "CC(C)[N+](C)(CCC(C(N)=O)(c1ccccc1)c1ccccc1)C(C)C", "outcome": "inactive"},
      {"smiles": "CC[C@@H](CO)NC(=O)[C@@H]1C=C2c3cccc4[nH]cc(c34)C[C@H]2N(C)C1", "outcome": "inactive"},
      {"smiles": "CN1COCN(Cc2cnc(Cl)s2)/C1=N\\[N+](=O)[O-]", "outcome": "inactive"},
      {"smiles": "CCc1ccc(C2CCNCC2)cc1", "outcome": "inactive"},
      {"smiles": "CCOC1Oc2ccc(OS(C)(=O)=O)cc2C1(C)C", "note": "(stereo not given)", "outcome": "inactive"}
    ]}
  ]
}
